{"source": "PubChem BioAssay AID1347076", "about": "(National Center for Advancing Translational Sciences (NCATS), 2019)", "note": "Values joined by “and” are separate entries in the source; they are usually repeats but may differ in a detail not shown here. Equal values may be shown once. In all, about 400,000 compounds went through this assay and about 13,000 (3.2%) were called active. Roughly 18% stayed inconclusive and do not appear here. Calls follow the shape of the dose curve; as a rule, active = well fitted cell-killing curve with a large enough effect; inconclusive = small, poorly fitted or top-dose-only effect, or effect the other way; inactive = flat fitted curve, though single readings scatter. Shown is part of a subset that was picked to be rich in actives. A call without a number means that no potency is given here. Potency is read from the fitted curve at half-maximal effect.", "data": [{"test": "qHTS assay for MDR1-selective chemotherapeutics: Primary screen using the drug-selected MDR subline cells KB-V1; also: nearly all actives have a fitted effect of over 60% in size", "details": "KB-V1 MDR cells viability, CellTiter-Glo, 72 h; series mostly up to 46.1 µM", "summary_of_the_method": "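Cells of the MDR subline KB-V1 are plated, dosed with compound at multiple concentrations, and incubated 72 h at 37 degrees C; CellTiter-Glo is then added and luminescence read after 10 min.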", "values": [{"smiles": "COc1ccc(S(=O)(=O)Nc2cccnc2)c(Cl)c1Cl", "Potency": "inactive"}, {"smiles": "CN(Cc1cnccn1)C(=O)c1cc(COc2cccc(C(F)(F)F)c2)on1", "Potency": "inactive"}, {"smiles": "COc1cc2c(cc1OC)C(C(=O)NCc1ccco1)C1c3ccccc3CCN1C2=O", "note": "(stereo not drawn)", "Potency": "14.6 µM (active)"}, {"smiles": "Cc1cccc(Cn2c(CN3CCC(C(=O)NCc4ccccc4Cl)CC3)cc3ccccc32)c1", "Potency": "inactive"}, {"smiles": "O=C(Nc1ccn(Cc2ccccc2)n1)c1cccc(F)c1", "Potency": "inactive"}, {"smiles": "COc1ccc2[nH]c(C(=O)N3CCN(C)CC3)c(C)c2c1", "Potency": "inactive"}, {"smiles": "Cc1ccc(N2C(=O)S/C(=C/c3cn(C)c4ccccc34)C2=O)cc1", "Potency": "inactive"}, {"smiles": "O=S(=O)(c1cccs1)N1CCN(Cc2ccccc2)CC1", "Potency": "16.4 µM (active)"}, {"smiles": "Cc1cc(C)c2c(=O)n3c(nc2c1)C(CC(C)C)NC(=O)c1cc2ccccc2cc1-3", "note": "(stereo not drawn)", "Potency": "inactive"}, {"smiles": "CC(=O)c1ccc(NC(=O)CSc2nc3ccccc3c(=O)n2CCCN2CCOCC2)cc1", "Potency": "inactive"}, {"smiles": "CCOC(=O)C1CCCN(C(=O)c2ccc(N(C)C)cc2)CC1", "note": "(stereo not drawn)", "Potency": "inactive"}, {"smiles": "CC1CCN(c2ccc([N+](=O)[O-])cc2C(N)=O)CC1", "Potency": "inactive"}, {"smiles": "CC(NC(=O)Cn1cc(C(F)(F)F)cc(Cl)c1=O)c1ccccc1", "note": "(stereo not drawn)", "Potency": "inactive"}, {"smiles": "Cc1[nH]c2ccc(C(=O)N3CCN(C)CC3)cc2c1C", "Potency": "inactive"}, {"smiles": "O=C(CN1CCCCC1)Nc1ccccc1C(=O)NC1CC1", "Potency": "inactive"}, {"smiles": "COc1ccc(-c2cnc3c(c2)C(=O)N([C@H](C)CO)C[C@@H](C)[C@H](CN(C)Cc2ccccc2)O3)cc1", "Potency": "inactive"}, {"smiles": "COc1cc(C(=O)NCCc2csc3nc(-c4ccccc4C)nn23)cc(OC)c1OC", "Potency": "inactive"}, {"smiles": "CCOc1ccc2nc(N3CCCN(C(=O)Nc4ccccc4C)CC3)c(C#N)cc2c1", "Potency": "18.4 µM (active)"}, {"smiles": "COc1ccccc1CNC(=O)NCc1noc2ccc(C)cc12", "Potency": "inactive"}, {"smiles": "O=C(CNC(=O)c1ccc(Br)o1)Nc1ccccc1", "Potency": "inactive"}, {"smiles": "CC(=O)c1ccccc1NC(=O)COC(=O)C1COc2ccccc2O1", "note": "(stereo not drawn)", "Potency": "inactive"}, {"smiles": "N#CC1(Nc2ccc3c4c(cccc24)CC3)CCCCC1", "Potency": "inactive"}, {"smiles": "CCCC(=O)N1CCC1(C)C(=O)Nc1ccc(-n2cncn2)cc1", "note": "(stereo not drawn)", "Potency": "inactive"}, {"smiles": "Oc1cc2c(cc1O)CN(C(=S)NCCc1ccc(Cl)cc1)CCC2", "Potency": "14.6 µM (active)"}, {"smiles": "C=CC[n+]1c(-c2ccc(C)cc2)csc1NNC(=O)Nc1ccccc1", "Potency": "14.6 µM (active)"}, {"smiles": "CCOc1cc(-c2nnc(SCC(=O)NC3CCCCC3)nc2-c2ccc(OC)c(OCC)c2)ccc1OC", "Potency": "inactive"}, {"smiles": "CC1(C)CC(=O)C2=C(C1)Nc1cc(C(=O)c3ccccc3)ccc1NC2c1ccccn1", "note": "(stereo not drawn)", "Potency": "20.6 µM (active)"}, {"smiles": "N#Cc1ccc(OC2=NS(=O)(=O)c3ccccc32)cc1", "Potency": "inactive"}, {"smiles": "Cc1ccc(NC(=O)[C@H](Cc2ccccc2)NC(=O)CC[C@H]2O[C@@H](n3ccc(=O)[nH]c3=O)[C@H](O)[C@@H]2O)cc1C", "Potency": "inactive"}, {"smiles": "Cc1c(CCO)sc[n+]1CC(=O)c1ccc2ccccc2c1", "Potency": "inactive"}, {"smiles": "O=C(Nc1cccc(-c2nnc(-c3ccccc3)o2)c1)C1CCCO1", "note": "(stereo not drawn)", "Potency": "inactive"}, {"smiles": "Cc1ccc(OCCOc2cccc(/C=N/NC(N)=O)c2)cc1", "Potency": "inactive"}, {"smiles": "Cc1ccc(NS(=O)(=O)c2ccc(C(C)(C)C)cc2)cn1", "Potency": "inactive"}, {"smiles": "Cn1c(CCN2CCCCCC2)nc2cc(NC(=O)Nc3ccccc3)ccc21", "Potency": "inactive"}, {"smiles": "Cc1ccc(C(=O)N2c3ncnn3C3(CCCCC3)[C@@H]3CCCC[C@@H]32)cc1", "Potency": "inactive"}, {"smiles": "Cc1c(NC(=O)c2cc(=O)c3ccccc3o2)c(=O)n(-c2ccccc2)n1C", "Potency": "inactive"}, {"smiles": "COc1ccc(OC)c(NC(=O)CSC2=Nc3ccccc3C3=NC(CC(=O)NCCc4ccccc4)C(=O)N23)c1", "note": "(stereo not drawn)", "Potency": "inactive"}, {"smiles": "O=C(NC1CCCCCC1)c1cccnc1Sc1ccc(Cl)cc1", "Potency": "inactive"}, {"smiles": "CCOc1ccc(S(=O)(=O)N2CCCC(C(=O)N3CCC(C(N)=O)CC3)C2)cc1Cl", "note": "(stereo not drawn)", "Potency": "inactive"}, {"smiles": "Cc1cc2cc3c(N)[nH]nc3nc2cc1C", "Potency": "7.31 µM (active)"}, {"smiles": "CCN(CC)c1ccc(/C=C/c2c(C)cnc3ccc(C)cc23)cc1", "Potency": "inactive"}, {"smiles": "O=C(Nc1ccccc1)c1ccc(NC(=O)c2cccs2)cc1", "Potency": "inactive"}, {"smiles": "CC(=O)Nc1cccc(-c2ccnc3c2CC(C)(C(=O)NCc2ccco2)O3)c1", "note": "(stereo not drawn)", "Potency": "inactive"}, {"smiles": "COc1ccc2c(c1)CCNC2Cc1ccc(OC)c(O)c1", "note": "(stereo not drawn)", "Potency": "inactive"}, {"smiles": "COc1ccc(S(=O)(=O)N2CCC(C(=O)N3CCOCC3)CC2)cc1OC", "Potency": "inactive"}, {"smiles": "O=C(c1cc(Cl)cc(Cl)c1)N1CCC(=O)N(C(COCc2ccccc2)Cc2ccccc2)CC1", "note": "(stereo not drawn)", "Potency": "inactive"}, {"smiles": "CCOC(=O)C1=CCC2C(=O)N(Cc3ccccc3)C(=O)C12", "note": "(stereo not drawn)", "Potency": "inactive"}, {"smiles": "CCc1nc2ccc(C(=O)N(C)CCN(C)C)cn2c1N(CC)CCOC", "Potency": "inactive"}, {"smiles": "COc1cc(C2c3cc4c(cc3C(O)C3COC(=O)C23)OCO4)cc(OC)c1OC", "note": "(stereo not drawn)", "Potency": "4.11 µM (active) and 231 nM (active)"}, {"smiles": "Cc1ccccc1Nc1nc(N)nc(CSc2ccccc2)n1", "Potency": "inactive"}, {"smiles": "Cn1c(C(=O)NCCCN2CCCCC2)cc2sccc21", "Potency": "inactive"}, {"smiles": "Fc1ccc(-n2c(Cc3ccccc3)nnc2SCc2nc(-c3ccc(Cl)cc3)no2)cc1", "Potency": "14.6 µM (active)"}, {"smiles": "O=C(Nc1cccc2ccccc12)N1CCN(Cc2ccc3c(c2)OCO3)CC1", "Potency": "16.4 µM (active)"}, {"smiles": "Cc1ccccc1Cn1nc(C)c(NC(=O)c2cc(-c3ccc(F)cc3)on2)c1C", "Potency": "inactive"}, {"smiles": "Cc1ccc(C(NC(=O)C2CCN(CCOc3ccc(Cl)cc3Cl)CC2)c2ccccn2)cc1", "note": "(stereo not drawn)", "Potency": "inactive"}, {"smiles": "Cc1ccc(/C=N/NC(=O)CSc2nc3ccccc3o2)cc1", "Potency": "inactive"}, {"smiles": "CN(C)S(=O)(=O)c1cccc(NC(=O)COC(=O)/C=C/c2cccs2)c1", "Potency": "inactive"}, {"smiles": "CCc1nc2c(OCCOc3ccc(F)cc3)cccn2c1N(C)C(=O)c1ccccc1F", "Potency": "inactive"}, {"smiles": "OC[C@H]1O[C@@H](c2nc(-c3nc(-c4ccc(F)cc4)no3)cs2)[C@H](O)[C@@H](O)[C@H]1O", "Potency": "inactive"}, {"smiles": "CC(C)C(=O)N1CCN(c2nc(-c3ccccc3)c3c(c2C#N)CC(C)(C)OC3)CC1", "Potency": "inactive"}, {"smiles": "CC(C)c1ccc(S(=O)(=O)Nc2ccc(O)c(Sc3nc4ccccc4s3)c2)cc1", "Potency": "16.4 µM (active)"}, {"smiles": "COc1ccc(CCNC(=O)/C(C#N)=C2\\N=C(NC(=O)c3cccs3)c3ccccc32)cc1", "Potency": "10.3 µM (active)"}, {"smiles": "CC1Cc2ccccc2N1C(=O)CSc1nc2ccccc2o1", "note": "(stereo not drawn)", "Potency": "14.6 µM (active)"}, {"smiles": "COc1cccc(Cn2c(SCc3ccc(C(=O)N4CCCCC4)cc3)nc3ccncc32)c1", "Potency": "inactive"}, {"smiles": "NC(=O)C1CCN(c2ncc(-c3ccc(Cl)cc3)s2)CC1", "Potency": "inactive"}, {"smiles": "CC(C)c1ccc(NC(=O)c2ccc(Cn3nc(N4CCN(c5ccccc5)CC4)ccc3=O)o2)cc1", "Potency": "inactive"}, {"smiles": "Cc1ccc(-c2csc3nnc(SCC(=O)NCc4ccco4)n23)cc1", "Potency": "9.2 µM (active)"}, {"smiles": "O=C(NCc1ccc(F)cc1)c1cc(C2CCCCN2C(=O)C2CCCCC2)on1", "note": "(stereo not drawn)", "Potency": "inactive"}, {"smiles": "CC1=NCCN1S(=O)(=O)c1cccc([N+](=O)[O-])c1", "Potency": "inactive"}, {"smiles": "Nc1cccc(-c2cncc(N3CCN(Cc4ccccn4)CC3)n2)c1", "Potency": "inactive"}, {"smiles": "CN(C)CCN1CCN(c2cc(-c3cccc(Cl)c3)nc3ccnn23)CC1", "Potency": "inactive"}, {"smiles": "O=C(Cc1ccc([N+](=O)[O-])cc1)Nc1ccc(C(=O)N2CCOCC2)cc1", "Potency": "inactive"}, {"smiles": "COc1cccc(CNC(=O)CCC(=O)N2CC3CCCN3c3ccccc32)c1", "note": "(stereo not drawn)", "Potency": "inactive"}, {"smiles": "COc1ccc(CC(=O)NC(C)c2ccc(Cl)c(Cl)c2)cc1S(=O)(=O)N1CCOCC1", "note": "(stereo not drawn)", "Potency": "23.1 µM (active)"}, {"smiles": "O=C1NC(Cc2ccccc2)c2nc3ccc(Br)cc3c(=O)n2-c2cc3ccccc3cc21", "note": "(stereo not drawn)", "Potency": "inactive"}, {"smiles": "CC(C)Cc1nc(Nc2ccc(S(=O)(=O)N3CCCC3)cc2)c2nnn(Cc3ccccc3)c2n1", "Potency": "20.6 µM (active)"}, {"smiles": "Cc1ccccc1NC(=O)Cc1nc(COC(=O)CNC(=O)c2ccc(Cl)cc2Cl)cs1", "Potency": "inactive"}, {"smiles": "COc1ccccc1Cc1c(-c2ccc(Cl)cc2)nc2c3ccccc3ccn12", "Potency": "inactive"}, {"smiles": "Cc1ccc(CC2CC(=O)N(c3cc(C)ccc3C)C2=O)cc1", "note": "(stereo not drawn)", "Potency": "inactive"}, {"smiles": "COC(=O)c1cc(Oc2ccc(S(=O)(=O)N3CCOCC3)cc2[N+](=O)[O-])cc(C(=O)OC)c1", "Potency": "inactive"}, {"smiles": "COc1cc(C)c(CN2CCN(C(=O)CCC(=O)c3ccc(C)s3)CC2)cc1OC", "Potency": "inactive"}, {"smiles": "Cn1c(=O)c2c(nc(SCC(=O)Nc3ccc(F)cc3)n2Cc2ccccc2)n(C)c1=O", "Potency": "inactive"}, {"smiles": "CCc1ccc2c(c1)NC(=O)C2(C)Cc1ccc(OC(F)(F)F)cc1", "note": "(stereo not drawn)", "Potency": "inactive"}, {"smiles": "Cc1[nH]c2c(C(=O)N3CCCC(CCC(=O)NCc4ccccc4F)C3)cccc2c1C", "note": "(stereo not drawn)", "Potency": "16.4 µM (active)"}, {"smiles": "CCOC(=O)c1c(NC(=O)CSc2cn(CCNC(=O)c3cccc(C(F)(F)F)c3)c3ccccc23)sc2c1CCC2", "Potency": "inactive"}, {"smiles": "Cc1ccc(CN(C)CC(=O)Nc2cccc([N+](=O)[O-])c2)o1", "Potency": "inactive"}, {"smiles": "CC1=C(C(=O)N2CCOCC2)CC(CC(=O)NCc2ccco2)C(=O)N1Cc1ccc(F)cc1", "note": "(stereo not drawn)", "Potency": "inactive"}, {"smiles": "CCOC(=O)N1CCN(C(=O)CN(c2ccc(C)c(C)c2)S(=O)(=O)c2ccccc2)CC1", "Potency": "1.16 µM (active)"}, {"smiles": "CC(=O)c1c(C)oc2ccc(NS(=O)(=O)c3ccc(C(=O)O)cc3)cc12", "Potency": "inactive"}, {"smiles": "COCCOCCn1cnc2ccccc21", "Potency": "inactive"}, {"smiles": "CC(NC(=O)c1ccc(N2CCNCC2)c([N+](=O)[O-])c1)C12CC3CC(CC(C3)C1)C2", "note": "(stereo not drawn)", "Potency": "inactive"}, {"smiles": "O=C(Nc1cccc(S(=O)(=O)NC2=NCCC2)c1)c1ccc(F)cc1F", "Potency": "inactive"}, {"smiles": "OC[C@@H]1CN(Cc2cccs2)C[C@H](n2cnc3c(Nc4ccccc4)ncnc32)O1", "Potency": "inactive"}, {"smiles": "CN(C)C(=O)c1cccc(-c2cnc3sc(NCc4ccc5c(c4)OCO5)nn23)c1", "Potency": "inactive"}, {"smiles": "CCOc1ccc(NS(=O)(=O)c2ccc(C(=O)NCC3CCCO3)cc2)cc1", "note": "(stereo not drawn)", "Potency": "inactive"}, {"smiles": "Nc1nc2c(ncn2[C@@H]2O[C@H](CNS(=O)(=O)N3CCc4ccccc4C3)[C@@H](O)[C@H]2O)c(=O)[nH]1", "Potency": "inactive"}, {"smiles": "Cc1noc(C)c1C(=O)Nc1ccccn1", "Potency": "inactive"}, {"smiles": "Cc1cccc(S(=O)(=O)N(C)C[C@H]2OCc3cnnn3CCCC(=O)N([C@@H](C)CO)C[C@H]2C)c1", "Potency": "inactive"}]}]}
